# PubChem BioAssay (NCI)
# The panel holds about 83,000 compounds, 20% with a hit somewhere; the sample as a whole holds those more often.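 48-hour exposure, single concentration, 96-well plates; percent growth endpoint where 0 means no net growth. Active: below 10.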 Values without a mark were called inactive. The source made the active and inactive calls.
# Tests used:
# Experiment in all cases: NCI-60 one-dose screen, 48 h (100 = growth as untreated, 0 = no growth, -100 = all killed)
# Settings in all cases: 10 µM unless noted
# NCI-H23 lung = tested on: NCI-H23 lung
# NCI-H226 lung = tested on: NCI-H226 lung
# NCI-H322M lung = tested on: NCI-H322M lung
# HOP-62 NSCLC = tested on: HOP-62 NSCLC
# NCI-H460 lung = tested on: NCI-H460 lung
# HOP-92 NSCLC = tested on: HOP-92 NSCLC
# NCI-H522 lung = tested on: NCI-H522 lung
# A549/ATCC NSCLC = tested on: A549/ATCC NSCLC
# 786-0 renal = tested on: 786-0 renal
# COLO 205 colon = tested on: COLO 205 colon
# DU-145 prostate = tested on: DU-145 prostate
# K-562 leukemia = tested on: K-562 leukemia
# MALME-3M melanoma = tested on: MALME-3M melanoma
# MDA-MB-231 breast = tested on: MDA-MB-231 breast
# RXF 393 renal = tested on: RXF 393 renal
# SF-268 CNS = tested on: SF-268 CNS
# SF-295 CNS = tested on: SF-295 CNS
# SF-539 CNS = tested on: SF-539 CNS
# UACC-257 melanoma = tested on: UACC-257 melanoma
# M14 melanoma = tested on: M14 melanoma
SMILES,growth (NCI-H23 lung),growth (NCI-H226 lung),growth (NCI-H322M lung),growth (HOP-62 NSCLC),growth (NCI-H460 lung),growth (HOP-92 NSCLC),growth (NCI-H522 lung),growth (A549/ATCC NSCLC),growth (786-0 renal),growth (COLO 205 colon),growth (DU-145 prostate),growth (K-562 leukemia),growth (MALME-3M melanoma),growth (MDA-MB-231 breast),growth (RXF 393 renal),growth (SF-268 CNS),growth (SF-295 CNS),growth (SF-539 CNS),growth (UACC-257 melanoma),growth (M14 melanoma)
Nc1c2c(nc3ccc(Br)cc13)CC(c1ccccc1)CC2=O (stereo not given),37.7%,71.2%,49.1%,48.9%,17.1%,77.9%,35.6%,48.5%,49.6%,18.6%,24.2%,13.4%,51.9%,59.6%,21.8%,73.3%,9.76% (active),20%,86.3%,17.8%
O=C(Nc1ccc(/C=C2\SC(=O)N(Cc3ccc(OC(F)(F)F)cc3)C2=O)cc1)c1ccc(Cl)c([N+](=O)[O-])c1,80.8%,83.4%,42.7%,57.8%,94.6%,86.4%,83%,85%,99.6%,55.1%,72.7%,46.4%,98.4%,53.2%,83.5%,62.7%,96.1%,77.2%,80.1%,104%
Cc1cc(Cl)nc(N(CCCNc2ccnc3cc(Cl)ccc23)Cc2ccco2)n1,8.17% (active),24.1%,42.8%,25.7%,16.7%,-3.26% (active),13.8%,29.2%,19.5%,-54.5% (active),46.2%,0.302% (active),4.4% (active),22.9%,26.6%,52.5%,20.6%,20.1%,23.3%,-6.17% (active)
CCN1CCN(c2nc(C)cc(N(CCCNc3ccnc4cc(Cl)ccc34)Cc3ccco3)n2)CC1,62.2%,86.4%,63.5%,52.1%,39.9%,65.3%,71.6%,50.4%,64.8%,-21.2% (active),55.5%,8.16% (active),-6.8% (active),11.6%,48.5%,55.7%,51%,-63.5% (active),-2.43% (active),-76% (active)
C[Si](C)(C)Cc1ccccc1,102%,114%,119%,99.9%,120%,110%,139%,120%,98%,139%,125%,126%,115%,115%,132%,122%,103%,107%,112%,104%
Cc1cc(N(CCNc2ccnc3cc(Cl)ccc23)Cc2ccco2)nc(Cl)n1,14.2%,-62.3% (active),12.6%,-48.2% (active),-59.8% (active),-76.9% (active),-8.16% (active),-55.8% (active),-92.8% (active),-53.5% (active),19.6%,-54.5% (active),-64.6% (active),-75.4% (active),-79.8% (active),30.9%,-75% (active),-80.8% (active),-29.2% (active),-64.9% (active)
COc1cc(NC(C)CN(CC(C)C)C(C)C)c2ncccc2c1 (stereo not given),83.7%,89.7%,100%,109%,106%,74.4%,101%,105%,111%,96.9%,106%,98.1%,104%,81.1%,113%,94.7%,110%,103%,99.5%,102%
Cc1ccc(-c2nc([P+](c3ccccc3)(c3ccccc3)c3ccccc3)c(N3CCOCC3)o2)cc1,-9.72% (active),-2.72% (active),7.88% (active),-41.5% (active),3.34% (active),-28.7% (active),0.415% (active),9.89% (active),15.9%,-70% (active),12.9%,4.64% (active),-18.8% (active),-0.628% (active),-1.34% (active),12.5%,-10.3% (active),19.3%,-4.98% (active),0.413% (active)
CCCCCC1CCCCN1C(=O)OCC (stereo not given),106%,122%,112%,117%,108%,75.9%,98.2%,105%,88.2%,101%,105%,94.9%,90.9%,103%,170%,99.7%,123%,107%,106%,97.4%
O=C1NC(c2ccc(Cl)c(Cl)c2)=C/C1=C\c1ccccc1,84.8%,57.7%,79%,69.1%,18.6%,72.1%,79%,55.1%,9.12% (active),65.2%,95.9%,72.6%,63.3%,69.9%,65.2%,92.3%,52.2%,84.7%,98.2%,90.9%
N#C/C(=C\c1ccc(-c2ccccc2)o1)c1nc(-c2ccco2)cs1,82.7%,81.3%,84.6%,98.6%,85%,87.4%,93.8%,101%,106%,104%,107%,93.2%,94.8%,86.3%,105%,101%,97.6%,94.9%,103%,93.8%
Clc1cc(Cl)cc(Nc2ccc3c(OCCCN4CCOCC4)cccc3n2)c1,77%,26.6%,45.1%,57.4%,13.1%,37.3%,5.16% (active),25.6%,54%,-53.4% (active),41.9%,-33.9% (active),71%,-24.6% (active),53.5%,48.4%,30.6%,48.1%,73.2%,0.379% (active)
Cc1cc2nc3c4cc(O)ccc4n(CCN(C)C)c3nc2cc1C,-35.3% (active),-24.6% (active),-11% (active),3.06% (active),3.73% (active),21.1%,-13.5% (active),-32.7% (active),5.67% (active),-40.6% (active),6.38% (active),7.53% (active),-61.6% (active),-5.62% (active),-54% (active),9.22% (active),-19.8% (active),-13.1% (active),-15.1% (active),-33.7% (active)
Cn1c(=O)c2c(nc(N3CCCC3)n2C)n(C)c1=O,96.4%,102%,105%,104%,102%,90.9%,91.5%,85.6%,97%,110%,105%,99.2%,103%,98.9%,104%,97.3%,102%,101%,93.2%,92.3%
N#C/C(=C\c1ccc(-c2ccc(Cl)cc2)o1)c1nc(-c2ccco2)cs1,93.9%,89.3%,91.6%,97.5%,96%,85.8%,90.6%,91.9%,104%,109%,103%,94.4%,99.9%,85.3%,108%,101%,92.9%,94.7%,104%,98.9%
CC(=O)n1c(/C(C#N)=C/c2ccc(N(C)C)cc2)cc2ccccc21,40.5%,61.1%,53.3%,31.3%,15%,70.9%,23.1%,48.8%,41.3%,16.5%,35.8%,15%,57%,44.7%,24.6%,56.9%,7.39% (active),17.1%,68.6%,26.8%
